From PubChem BioAssay (NCI)
The panel holds about 79,000 compounds, 15% with a hit somewhere; the sample as a whole holds those more often. Values without a mark were called inactive. The source made the active and inactive calls. Cut-off read from the data, not from the text of the source: active = growth inhibition above about 70%; inactive = the rest.

Key:
[1] = NCI Yeast Anticancer Drug Screen. Data for the rad50 strain (AID 155);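 note: 0% = growth of vehicle-only cultures of the same strain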; settings: S. cerevisiae rad50 strain growth inhibition; at 50.0 µM; active compounds read high
In short: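 Compounds were tested on a yeast strain with an engineered DNA damage repair alteration; the reported value is growth inhibition normalised to vehicle treatment.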

[2] = NCI Yeast Anticancer Drug Screen. Data for the mec2-1 strain (AID 157); settings: S. cerevisiae mec2-1 strain, at 50.0 µM, active compounds read high
In short: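 Compounds were applied to mec2-1 yeast cells. Their growth was then compared with that of vehicle-treated cultures to give growth inhibition.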

[3] = NCI Yeast Anticancer Drug Screen. Data for the cln2 rad14 strain (AID 165);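 note: 0% = growth equal to vehicle treated cultures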; settings: S. cerevisiae cln2 rad14 strain, at 50.0 µM, active compounds read high
In short: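 Strain: cln2 rad14 yeast, altered in cell cycle control and DNA damage repair. Read-out: growth inhibition vs vehicle.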

[4] = NCI Yeast Anticancer Drug Screen. Data for the bub3 strain (AID 167); settings: S. cerevisiae bub3 mutant strain, at 50.0 µM, active compounds read high
In short: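 Growth of a checkpoint-deficient yeast mutant is measured after compound exposure. Values represent inhibition relative to vehicle.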

[5] = NCI Yeast Anticancer Drug Screen. Data for the mlh1 rad18 strain (AID 175); settings: S. cerevisiae mlh1 rad18 strain growth inhibition; at 50.0 µM; active compounds read high
In short: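 A repair-deficient yeast strain is exposed to test compound, and growth is scored relative to vehicle-treated controls.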

Row | SMILES | growth inhibition [1] | growth inhibition [2] | growth inhibition [3] | growth inhibition [4] | growth inhibition [5]
1 | C/C(=N\NC(=O)c1ccccc1N)c1ccccc1O | 6.15% | -7.75% | 4.5% | 26.1% | 21.7%
2 | O=c1[nH][nH]c(=O)c2cc([N+](=O)[O-])ccc12 | 32.9% | 11.6% | -67.7% | -15% | 18.1%
3 | N#CCc1ccc([N+](=O)[O-])cc1 | -14.2% | 8.3% | -2.1% | 15.2% | -6.3%
4 | CC(=Nc1ccccc1)C1=C(O)C(Cc2cccc(F)c2)NC1=O (stereo unspecified) | 5.3% | 4.35% | 2.3% | -2.5% | -22%
5 | Oc1ccc(N=Nc2ccc(Br)cc2)c(O)c1 | 4.15% | 31.3% | -20.1% | 33.6% | 22.8%
6 | Cc1nc2ccccc2c(C(=O)O)c1O | 9.45% | -10.2% | 6.65% | 11.1% | 19.9%
7 | O=C1Cc2cc(O)ccc2O1 | -13.4% | -28.2% | -0.85% | -32% | -8.75%
8 | COc1cc(/C=N\Nc2ccccc2)ccc1OC(=O)c1ccccc1 | 25.1% | 8.95% | 23.9% | 11.8% | –
9 | COC(=O)Nc1cccc(Cl)c1OC | 8.6% | -21.4% | 2.05% | 3.55% | -6.55%
10 | CO[C@H]1C[C@@H]2CC[C@@H](C)[C@@](O)(O2)C(=O)C(=O)N2CCCC[C@H]2C(=O)O[C@H]([C@H](C)C[C@@H]2CC[C@@H](O)[C@H](OC)C2)CC(=O)[C@H](C)C=C(C)[C@@H](O)[C@@H](OC)C(=O)[C@H](C)C[C@H](C)/C=C/C=C/C=C1C | 88.8% (active) | 91.2% (active) | 85.2% (active) | 89.1% (active) | 89.4% (active)
11 | CCNc1nc2c(cnn2C)c(=O)[nH]1 | -16.6% | 28.4% | -34.1% | 28.1% | 29.4%
12 | CCCCCCCO | -11% | -17.9% | 2.25% | -14.7% | -11.9%
13 | CCOC(=O)/C(=C/c1ccc(OC)cc1)N(CC)CC | -45.8% | -22.7% | – | -19.1% | –
14 | COc1ccc(C(C)C=O)cc1 (stereo unspecified) | 5.55% | -14.8% | -51.5% | -27.9% | 2.3%
15 | CC(C)=NNC(N)=S | 2.45% | -9.4% | -22.8% | 2.35% | -3.95%
16 | O=S(=O)(Cc1ccccc1)c1ccccc1 | 4.6% | 1.1% | -0.8% | -17.5% | 23.9%
17 | CCOC(=O)CSc1c([N+](=O)[O-])ncn1C | 4.9% | 0.5% | – | 8.75% | -10.4%
18 | CCCCCCCCCCC1CO1 (stereo unspecified) | 4.95% | -4.15% | -23.1% | -13.9% | -8.05%
19 | O=C(O)/C=C/c1ccc2c(c1)CCC2 | 28.6% | 18.1% | 23.8% | 50.6% | 42.2%
20 | Cc1ccccc1N=C(c1ccccc1)C1C(=O)c2ccccc2C1=O | -20.6% | 19.4% | 29% | 49.2% | 12.6%
21 | COC(=O)c1ccc(C(C)C)cc1 | 2.95% | 11.8% | 16.1% | 0.3% | 4.05%
22 | COc1ccccc1NC(=O)C1=C(C)NC(C)=C(C(=O)Nc2ccccc2OC)C1c1cccc([N+](=O)[O-])c1 | -3.3% | 23.2% | -3.9% | 20.4% | 11.3%
